# The list is not random: actives were taken first. Their share in the collection is about 0.93%.
# LAP4-GFP MLPCN: alters LAP4-GFP fluorescence in TOR pathway yeast screen | S. cerevisiae LAP4-GFP multiplex, flow cytometry GFP, 3 h; median GFP as percent of DMSO wells | GFP response vs DMSO, % at 10 µM | 0.34% of 320,000 active;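 active = GFP response vs DMSO above a set limit, about the screen mean plus 3 SD, cut at about 150% in these data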
# CIT2-GFP yeast: yeast TOR pathway CIT2-GFP modulation. GFP response vs DMSO, % at 10 µM. S. cerevisiae CIT2-GFP strain, flow cytometry, 3 h; 100 means same as DMSO wells. AID 2029. 0.065% of 320,000 active;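 active = GFP response relative to DMSO above a set limit, near the screen mean plus 3 SD, cut at about 150% in these data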;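 note: ratio of well median GFP fluorescence to mean of DMSO wells on the plate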
# AGP1-GFP MLPCN: yeast TOR pathway AGP1-GFP modulation | GFP response vs DMSO, % at 10 µM | AID 2066 | S. cerevisiae AGP1-GFP multiplex flow cytometry, 3 h; GFP as percent of DMSO wells | 0.02% of 320,000 active;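 active = GFP response relative to DMSO above a set limit, near screen average plus 3 SD, cut at about 150% in these data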;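 note: median GFP channel fluorescence of the gated AGP1 strain per well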
# MEP2-GFP yeast: modulators of TOR pathway MEP2-GFP in S. cerevisiae; S. cerevisiae MEP2-GFP strain, flow cytometry GFP, 3 h; 100% = DMSO control level; GFP response vs DMSO, % at 10 µM; 0.51% of 330,000 active; AID 2016;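 active = GFP response versus DMSO above a set limit, roughly screen mean plus 3 SD, cut at about 180% in these data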;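 note: median GFP fluorescence of the barcode-gated MEP2-GFP cells per well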
# RPL19A-GFP yeast: modulators of TOR pathway RPL19A-GFP in S. cerevisiae | S. cerevisiae RPL19A-GFP strain, flow cytometry, 3 h; stronger effect = lower value | percent response vs DMSO, % at 10 µM | 0.3% of 330,000 active;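 active = percent response vs DMSO below 50%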;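 note: median channel GFP fluorescence of the barcoded RPL19A-GFP strain; ratio of sample median GFP to plate DMSO average so 100% = DMSO; lower means less RPL19A-GFP as with rapamycin TOR inhibition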
# LAP4-GFP pick2: second confirmation of modulators of TOR reporter LAP4-GFP in yeast; shares compounds with LAP4-GFP MLPCN; S. cerevisiae LAP4-GFP strain, flow cytometry GFP, 3 h; GFP response vs DMSO, % at 10 µM; 20% of 590 active; AID 2621;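 active = GFP signal as percent of the solvent control above about 150%, meaning raised reporter expression, limit read from the data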;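 note: ratio of well median GFP fluorescence to plate DMSO mean so 100% = DMSO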
# MEP2 cherry2: second confirmation of modulators of TOR reporter MEP2-GFP in yeast; shares compounds with LAP4-GFP MLPCN; S. cerevisiae MEP2-GFP strain, flow cytometry GFP, 3 h; GFP response vs DMSO, % at 10 µM; 10% of 590 active; AID 2622;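 active = GFP signal above 150% of the solvent control wells, that is a rise of more than half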;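 note: median channel GFP fluorescence of all gated yeast cells per well; ratio of median GFP to plate DMSO average so 100% = DMSO level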
# RPL19A GFP CP2: reconfirmed modulator of RPL19A-GFP TOR reporter in yeast; shares compounds with LAP4-GFP MLPCN; S. cerevisiae RPL19A-GFP strain, flow cytometry GFP, 3 h; stronger effect = lower value; 100% means same as DMSO wells; GFP response vs DMSO, % at 10 µM; 3% of 590 active;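 active = under 65% GFP response relative to DMSO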;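 note: median GFP channel fluorescence per well over the all cells gate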
# CIT2-GFP pick2: yeast CIT2-GFP TOR reporter modulation, second cherry pick | shares compounds with LAP4-GFP MLPCN | S. cerevisiae CIT2-GFP strain, flow cytometry GFP, 3 h; DMSO control wells read 100% | GFP response vs DMSO, % at 10 µM | 8% of 590 active;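 active = GFP response vs DMSO above about 150%, limit read from the data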;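 note: median green fluorescence per well over all gated yeast cells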
# AGP1 GFP CP2: second confirmation of modulators of TOR reporter AGP1-GFP in yeast; AID 2643; percent response vs DMSO, % at 10 µM; 590 tested, under 10 active; S. cerevisiae AGP1-GFP strain, flow cytometry GFP, 3 h; shares compounds with LAP4-GFP MLPCN;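 active = over 150 percent of DMSO response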;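 note: median GFP channel fluorescence over all cells without mother daughter split; sample median GFP divided by mean DMSO control so 100% equals DMSO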
# Yeast autofluor: yeast s288c autofluorescence artifact, counter-screen; shares compounds with LAP4-GFP MLPCN; S. cerevisiae s288c, 520 nm autofluorescence, flow cytometry, 3 h; stronger effect = higher value; zero means same as solvent-only cells; fluorescence change (kMESF span) at 33 µM; 610 tested, under 10 active;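 active = fluorescence span over the dose series, or activity score, above about 33, limit read from the data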
# s288c autofl DR: counter-screen for autofluorescence of TOR hits in yeast s288c | shares compounds with LAP4-GFP MLPCN | S. cerevisiae s288c parental, compound autofluorescence, flow cytometry, 3 h | fluorescence change (span) at 33 µM | 110 tested, under 10 active;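 active = fluorescence change span, or the activity score built from it, above 25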
# TORC1 bypass gr: stops wildtype yeast growth while TORC1 bypass cells still grow | shares compounds with LAP4-GFP MLPCN | S. cerevisiae BY4741 spot growth rating, 48-72 h; stronger effect = lower value | growth rating (0-3) at 30 µM | 120 tested, under 10 active;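 active = growth rating at most 1 for wild type yeast while the TORC1 bypass strain still grows fully, rated 3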
# An asterisk follows results filed as active; ? = inconclusive; / = no result given; [ ] = dose if it differs, or a comment.
SMILES,LAP4-GFP MLPCN,CIT2-GFP yeast,AGP1-GFP MLPCN,MEP2-GFP yeast,RPL19A-GFP yeast,LAP4-GFP pick2,MEP2 cherry2,RPL19A GFP CP2,CIT2-GFP pick2,AGP1 GFP CP2,Yeast autofluor,others
CC(C)Cn1c(=O)c(C(=O)Nc2ccncc2)c(O)c2ccccc21,103,59,48,93,48*,/,/,/,/,/,2,
O=C(COC(=O)c1ccccc1C(=O)OCC(=O)NCCc1c[nH]c2ccccc12)NCCc1c[nH]c2ccccc12,155*,131,96,95,97,102,98,97,102,99,/,
Cc1cc(C(=O)COC(=O)c2ccc[nH]c2=O)c(C)n1-c1ccccc1F,138,84,41,116,55,155*,131,93,106,78,2.4,s288c autofl DR=1.2;TORC1 bypass gr=3
CCN(CC(=O)Nc1cc(S(=O)(=O)N2CCOCC2)ccc1Cl)Cc1ccccc1,670*,754*,229*,790*,215,96,93,99,103,97,-0.1,
CCOc1cc2c(C#N)c(N(CC)CC)nc(N)c2c(N)n1,153*,67,70,89,95,101,100,99,100,97,/,
N=c1c(C(=O)NC2CCCCC2)cc2c(=O)n3ccccc3nc2n1Cc1ccccc1,97,97,89,98,97,/,/,/,/,/,/,
O=C(CN1CCN(S(=O)(=O)c2ccc3ccccc3c2)CC1)Nc1ccc2c(c1)CCC2,89,?,?,250*[may fluoresce violet],30*[may fluoresce violet],/,/,/,/,/,/,
Cc1ccc(OCC(=O)Nc2ccc(S(=O)(=O)N3CCN(C)CC3)cc2)cc1,105,94,99,105,98,/,/,/,/,/,/,
COc1ccc(/C=C/C(=O)C2C(=O)C=C(C)OC2=O)cc1O (stereo not given),185*,90,96,92,99,/,/,/,/,/,-0.2,
O=C(CNC(=S)N(Cc1ccccc1)Cc1ccccc1F)NCCc1ccc(Cl)cc1,97,93,70,135,60,103,100,98,100,104,/,
COc1cccc(/C=c2\sc3nc(-c4cccs4)nn3c2=O)c1OC,113,113,117,105,114,/,/,/,/,/,/,
COC(=O)c1nc(-c2ccccc2)oc1N1CCOCC1,104,92,100,95,93,/,/,/,/,/,/,
CC1CC(C)CN(S(=O)(=O)N2CCCC(C(=O)NC3CCCCC3C)C2)C1 (stereo not given),95,100,15,138,59,104,112,98,110,102,/,
Cc1ccc(NC(=O)c2ccc(Cl)c(N3C(=O)C=CC3=O)c2)cc1,129,69,61,95,50*,/,/,/,/,/,1.4,s288c autofl DR=1.3;TORC1 bypass gr=3
C#CCOCCOCCOCCNc1nc(N2CCN(C(=O)CCCCCCCCCCNC(=O)[C@H](CCCCN)n3cc(CCCC(=O)O)nn3)CC2)nc(N2CCN(C(=O)CCCCCCCCCCNC(=O)[C@H](CCCN=C(N)N)n3cc(C[C@@H](C)CC)nn3)CC2)n1,178*,80,86,99,81,108,165*,92,103,110,0,
CCNc1nc(Cl)nc(N(NC(C)=O)C(C)CC)n1 (stereo not given),98,58,73,72,61,101,105,99,102,97,/,
O=C(Nc1ccccc1)ON=C1CCCC1,117,130,68,101,103,106,107,108,129,61,0.2,
CC1CCCN(C(=O)C(C)Nc2cc(Cl)ccc2N2CCOCC2)C1 (stereo not given),101,106,100,99,100,/,/,/,/,/,/,
COc1ccc(/C=C2\C(=O)ON=C2c2ccccc2)cc1,168*,88,72,74,90,160*,115,78,104,86,0.3,
CCOC(=O)c1c(CSc2cccs2)n(C)c2cc(Br)c(O)c(CN(C)C)c12,94,91,92,90,94,/,/,/,/,/,/,
COc1cc(C(=O)NCc2ccc3c(c2)OCO3)c([N+](=O)[O-])cc1OC,99,96,92,145,95,/,/,/,/,/,/,
CC(C)c1c(C(=O)N/N=C/c2ccsc2)nnn1-c1nonc1N,107,107,108,110,109,/,/,/,/,/,/,
COc1ccc2[nH]c3c(c2c1)CCNC3c1ccc([N+](=O)[O-])o1 (stereo not given),314*,266*,132,498*,135,317*,564*,145,414*,134,/,
O=C(CCS(=O)(=O)c1ccccc1)Nc1nc(-c2ccccn2)cs1,97,93,96,97,97,104,101,99,100,100,-0.1,
Cc1ccc(S(=O)(=O)N2CCN(C(=O)COC(=O)CCOc3ccccc3)CC2)c(C)c1,103,91,102,99,101,/,/,/,/,/,/,
SMILES,LAP4-GFP MLPCN,CIT2-GFP yeast,AGP1-GFP MLPCN,MEP2-GFP yeast,RPL19A-GFP yeast,LAP4-GFP pick2,MEP2 cherry2,RPL19A GFP CP2,CIT2-GFP pick2,AGP1 GFP CP2,Yeast autofluor,others
O=C(c1ccccc1)N(Nc1ccccc1)c1ccccc1,90,96,97,101,104,/,/,/,/,/,/,
C[C@H](NC(=O)c1[nH]cnc1C(=O)Nc1ccc(Cl)cc1)C(=O)OC(C)(C)C,158*,89,86,90,97,109,108,93,96,95,/,
CC(=O)c1c(C)[nH]c(C(=O)NCc2ccccc2Cl)c1C,81,76,91,94,90,/,/,/,/,/,/,
Cc1ccc(N(C(=O)c2ccc(S(=O)(=O)N3CCOCC3)cc2)C2C=CS(=O)(=O)C2)cc1 (stereo not given),102,94,98,102,99,/,/,/,/,/,/,
CCCNC(=O)c1onc(CSc2ccc(Cl)cc2)c1C(=O)NC(C)C,173*,101,110,141,78,91,100,103,97,97,/,
COc1ccc(OCCCC(=O)Nc2nc(-c3ccccn3)cs2)cc1,108,101,99,100,97,/,/,/,/,/,/,
Nc1nc(NCc2ccccc2)nc(Nc2ccc(F)cc2)c1[N+](=O)[O-],101,104,113,106,105,/,/,/,/,/,/,
Oc1c(CN2CCN(c3ccccc3)CC2)cc(Br)c2cccnc12,224*,101,91,116,100,/,/,/,/,/,2.5,
CNc1nc(N)c([N+](=O)[O-])c(Nc2ccc(OC)cc2)n1,/,/,/,/,/,/,/,/,/,/,/,s288c autofl DR=0.26;TORC1 bypass gr=3
CCOc1ccc(CNS(=O)(=O)c2ccc(-c3ccc(=O)[nH]n3)o2)cc1OC,100,94,104,97,96,/,/,/,/,/,/,
